The nature of assay [1]: liver-stage malaria parasite growth inhibition, primary screen, cell-based, HepG2, luciferase luminescence, HepG2 viability (AID 624349; in the data active means parasite load remaining mostly below about 12%, no sharp cut-off; inactive means mostly above about 10%;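 further: 100% = mean of DMSO negative control wells on the same plate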). The settings on record: P. berghei liver stage in HepG2, luciferase luminescence, concentration not given here; parasite load remaining: stronger effect = lower value; viability: measured here: HepG2 viability without parasites.
Assay [2] is described as follows: Cy5 fluorescence interference with SSB-bound oligo, artefact control for HCV NS3 helicase inhibitor project, biochemical, NIH Clinical Collection, E. coli SSB (AID 743268; call rule not given here).
The test system of assay [3] is Hepatitis C virus NS3 helicase. The assay can be described thus: HCV NS3 helicase inhibitors, primary screen, biochemical, fluorescence polarization, NIH Clinical Collection (AID 743270; call rule not given here). The conditions noted are these: NS3 helicase binding to Cy5-dT15 DNA, stronger effect = higher value, concentration not given here. Background: Polarisation of emitted light reports the rotation of a fluorescent probe.

The target of assay [4] is Single-stranded DNA-binding protein (Escherichia coli (strain K12)) (UniProt P0AGE0). The assay can be described thus: E. coli SSB displacement from DNA, counter-screen for HCV NS3 helicase inhibitor project, biochemical, fluorescence polarization, NIH Clinical Collection (AID 743271; in the data active means inhibition above about 28%). The conditions noted are these: stronger effect = higher value, concentration not given here. (A counterscreen serves to expose hits that act by an unwanted route or on another target.)

A short description of assay [5]: fluorescence interference in NS3h assay format, artefact control for HCV NS3 helicase inhibitor project, biochemical, NIH Clinical Collection (AID 743272; call rule not given here;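 further: HCV NS3 helicase with a Cy5 labelled single stranded DNA probe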). The conditions noted are these: fluorescence interference counterscreen, stronger effect = lower value.
Assay [6] in a line: sensitizers of A549 cells to miR-34 induction, primary screen, imaging, A549 dox-inducible miR-34, nuclei and caspase counts (AID 1347080;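 active means compounds whose cell count with miR-34 switched on is under 0.7 times the count with it off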). The conditions noted are these: A549 miR-34 inducible, Hoechst nuclei count, 48 h.
Assay [7] relates to F380Y. The assay can be described thus: modulators of BK channel variants, profiling panel, selectivity assay, cell-based, U2OS BacMam, thallium flux, beta subunits (AID 1259406).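 Further: initial slope of Thallos dye fluorescence rise after thallium is added; log ratio against the mean of 0.3% DMSO vehicle wells on the same plate.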 The settings on record: at 30 µM.
Assay [8] deals with F380Y/beta2Delta. The description is as above. The settings on record: at 30 µM.
Assay [9] relates to R275C. The assay is described as above. The conditions noted are these: at 30 µM.
Assay [10] relates to R275C/beta1. The description is as above. The conditions noted are these: at 30 µM.
Assay [11] has as its system R275C/beta2Delta. Described as above. The conditions noted are these: at 30 µM.
The test system of assay [12] is R275C/Slo1WT/beta2. The assay is described as above. The conditions noted are these: at 30 µM.
Where [13] appears, read: measured here: relative caspase fold change +Dox/-Dox.
Setting [14] is: measured here: total cells with miR-34 induction, stronger effect = lower value.
[15] abbreviates: measured here: total cells without miR-34 induction.

Structures are written as SMILES. “And” between values parts separate entries of the source, which are not always exact repeats. Identical values can stand only once. The source made the active and inactive calls.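 How the source made its calls, unless noted: active means thallium flux through the channel raised or lowered by more than 3 SD from vehicle-only wells, actives on both sides; inactive means the rest.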

`O=C1CN=C(c2ccccc2)c2cc([N+](=O)[O-])ccc2N1`: the parasite load remaining in assay [1] was 89.5% (inactive). The same molecule showed a viability in assay [1] of 68.5%. In addition, the fluorescence ratio was 1.05 (inactive) in [2] and 1.04 (inactive) in assay [5]. Moreover, the inhibition in [3] is 5.94% (inactive); in assay [4] it was 2.21% (inactive). In addition, the fold change was 0.945 (inactive) in assay [6] (stronger effect = lower value) and 1.76 in [6] (setting [13]). The cell count in assay [6] (setting [14]) amounted to 9060; in assay [6] (setting [15]) it was 9590. Moreover, the log fold change Tl+ flux is 0.0223 (inactive) in assay [7]; 0.0172 (inactive) in assay [8]; -0.0214 (inactive) in assay [9]; -0.097 (active) in assay [10]; 0.0168 (inactive) in [11]; 0.00947 (inactive) in assay [12].

For `C[C@]12CC(=CO)C(=O)C[C@@H]1CC[C@@H]1[C@@H]2CC[C@@]2(C)[C@H]1CC[C@]2(C)O`, the parasite load remaining in assay [1] is 62.4% (inactive). This molecule gave a viability in assay [1] of 66.1%. Besides, the fluorescence ratio was 1.04 (inactive) in [2] and 1.01 (inactive) in assay [5]. For the same molecule, the inhibition in [3] is 5.15% (inactive); in assay [4], 3.75% (inactive). Also, the log fold change Tl+ flux in assay [7] is 0.111 (active); in assay [8] it was 0.171 (active); in [9] it was 0.0626 (inactive); in [10], 0.301 (active); in assay [11], 0.261 (active); in assay [12], 0.0227 (inactive).

As to `CCN(C(C)=O)c1cccc(-c2ccnc3c(C#N)cnn23)c1`, in assay [1], the parasite load remaining was 67.8% (inactive). Besides, the viability in assay [1] came out at 71%. For the same molecule, the fluorescence ratio was 0.96 (inactive) in [2] and 0.98 (inactive) in assay [5]. Also, the inhibition in assay [3] was -1.97% (inactive); in assay [4], -3.54% (inactive). The fold change is 0.85 (inactive) in assay [6] (stronger effect = lower value) and 1.13 in assay [6] (setting [13]). Moreover, the cell count in assay [6] (setting [14]) is 8990; in [6] (setting [15]), 10600.

As to `CCCCC/C=C\C/C=C\C/C=C\C/C=C\CCCC(=O)Nc1ccc(O)cc1`, the parasite load remaining in [1] is 94.1% (inactive). Also, the viability in assay [1] came out at 87.5%. Also, the fluorescence ratio in [2] is 0.87 (inactive); in [5] it was 0.88 (inactive). Besides, the inhibition is 0.4% (inactive) in assay [3] and 4.52% (inactive) in assay [4]. The fold change is 1.04 (inactive) and 0.798 (inactive) in assay [6] (stronger effect = lower value); 0.71 and 1.12 in assay [6] (setting [13]). In addition, the cell count was 5430 and 5550 in assay [6] (setting [14]); 5220 and 6950 in assay [6] (setting [15]).

Take `CN1CC[C@@H](c2ccc(F)cc2)[C@H](COc2ccc3c(c2)OCO3)C1`: the parasite load remaining in assay [1] was 84.5% (inactive). Also, the viability in assay [1] was 65.3%. Also, the fluorescence ratio is 1.01 (inactive) in assay [2] and 0.93 (inactive) in assay [5]. For the same molecule, the figures for the inhibition in [3] and in assay [4] were 2.77% (inactive) and 0.67% (inactive), respectively. Also, the log fold change Tl+ flux was 0.106 (inactive) in [7]; 0.045 (inactive) in assay [8]; -0.0665 (inactive) in assay [9]; 0.146 (active) in [10]; 0.0265 (inactive) in assay [11]; -0.033 (inactive) in assay [12].

As for `C[C@]12CCC(=O)C=C1CC[C@@H]1[C@@H]2CC[C@@]2(C)[C@H]1CC[C@]2(C)O`, the parasite load remaining in assay [1] was 82.1% (inactive). In assay [1], this molecule had a viability of 78%. The fluorescence ratio in assay [2] is 1.03 (inactive); in assay [5], 0.97 (inactive). Moreover, the values for the inhibition in [3] and in assay [4] were 0.4% (inactive) and -2.41% (inactive), respectively. The log fold change Tl+ flux in assay [7] was -0.0714 (inactive); in assay [8], -0.0632 (inactive); in assay [9] it was -0.0155 (inactive); in assay [10], 0.014 (inactive); in [11], 0.0131 (inactive); in assay [12], -0.0244 (inactive).

Take `O=C1Nc2ccc(Cl)cc2C(c2ccccc2Cl)=NC1O` (configuration not stated): the parasite load remaining in assay [1] is 64.7% (inactive). For the same molecule, in assay [1], the viability was found to be 68.3%. For the same molecule, the fluorescence ratio in [2] is 0.98 (inactive); in assay [5], 0.96 (inactive). The inhibition in [3] is -3.71% (inactive); in [4], -0.39% (inactive). Besides, the fold change was 0.901 (inactive) in assay [6] (stronger effect = lower value) and 1.36 in assay [6] (setting [13]). The cell count in assay [6] (setting [14]) worked out at 9700; in [6] (setting [15]), 10800.

`COc1ccc2c(c1)C13CCCC[C@@H]1C(C2)N(C)CC3` (some centres not stated): in [1], the parasite load remaining is 74.7% (inactive). The viability in [1] is 74%. The fluorescence ratio is 0.98 (inactive) in assay [2] and 0.92 (inactive) in [5]. Further, the figures for the inhibition in assay [3] and in assay [4] were 0.4% (inactive) and 2.21% (inactive), respectively.

As to `COc1ccc2[nH]cc(C3=CCNCC3)c2c1`, the parasite load remaining in [1] is 75.7% (inactive). This molecule registered a viability in assay [1] of 72.8%. In addition, the fluorescence ratio in assay [2] is 0.58 (active); in [5], 0.79 (active). The inhibition is -1.09% (inactive) in [3] and 5.91% (inactive) in [4]. The fold change was 0.984 (inactive) in assay [6] (stronger effect = lower value); 0.928 (inactive) in [6] (stronger effect = lower value, cell number ratio, induced over uninduced); 1.1 and 0.779 in [6] (setting [13]). In addition, the cell count was 6960 and 7660 in assay [6] (setting [14]); 7080 and 8260 in [6] (setting [15]). Besides, the log fold change Tl+ flux in assay [7] was 0.0506 (inactive); in [8], 0.0281 (inactive); in assay [9] it was -0.00261 (inactive); in assay [10], 0.0891 (active); in assay [11] it was 0.0216 (inactive); in assay [12], 0.242 (active).

As to `Clc1ccc(CON=C(Cn2ccnc2)c2ccc(Cl)cc2Cl)c(Cl)c1`, the parasite load remaining in [1] is 2.5% (inactive). Further, the viability in assay [1] is 54.6%. Moreover, the fluorescence ratio in [2] was 0.95 (inactive); in assay [5], 1 (inactive). In addition, the inhibition was 13.1% (inactive) in assay [3] and 7.6% (inactive) in assay [4]. The fold change in [6] (stronger effect = lower value) is 1.28 (inactive); in assay [6] (setting [13]), 0.637. Moreover, the cell count amounted to 3280 in assay [6] (setting [14]) and 2560 in assay [6] (setting [15]). For the same molecule, the log fold change Tl+ flux in [7] was -0.0332 (inactive); in assay [8], -0.00783 (inactive); in assay [9], -0.0645 (inactive); in assay [10], 0.329 (active); in assay [11], -0.0303 (inactive); in assay [12] it was 0.0197 (inactive).

As to `CN=C1CN(O)C(c2ccccc2)=c2cc(Cl)ccc2=N1`, in assay [1], the parasite load remaining was 61% (inactive). This molecule came in with a viability in [1] of 68.2%. The values for the fluorescence ratio in assay [2] and in assay [5] were 0.93 (inactive) and 0.94 (inactive), respectively. For the same molecule, the values for the inhibition in assay [3] and in assay [4] were -3.71% (inactive) and 1.97% (inactive), respectively. The fold change in [6] (stronger effect = lower value) was 0.896 (inactive); in assay [6] (setting [13]), 1.36. Moreover, the results for the cell count in [6] (setting [14]) and in assay [6] (setting [15]) were 9820 and 11000, respectively. The log fold change Tl+ flux in assay [7] is 0.0582 (inactive); in assay [8] it was 0.0735 (inactive); in assay [9], -0.0835 (inactive); in assay [10] it was 0.11 (active); in assay [11], 0.0426 (inactive); in assay [12], -0.0229 (inactive).

Broadly, the viability is the share of living cells, or the viability signal relative to a control. What is called inhibition is the relative decrease from the control value, in per cent.

The record behind these values is PubChem BioAssay.
